This passage reports TR-FRET ratio results from PubChem BioAssay AID1049 (The Scripps Research Institute Molecular Screening Center, 2008).

Hit rate of the full screen: of about 200,000 compounds, about 780 (0.39%) were called active. Shown is part of a subset that was picked to be rich in actives. Unmarked numbers belong to inactive results. Rule as the data show it: active = TR-FRET ratio above about 2000; inactive = the rest.

This assay can be described thus: detection-format interference in TR-FRET ratio – biochemical, artefact control for PPARgamma SRC-2 agonist project, primary screen (AID 1049). The conditions noted are these: TR-FRET artefact counter-screen; at 8 µM; active compounds read high. For orientation: Time-resolved FRET reads energy transfer from a long-lived donor to a nearby acceptor.
`COc1ccc(NC(=O)COC(=O)c2ccc(NS(=O)(=O)/C=C/c3ccccc3)cc2)cc1`: the TR-FRET ratio was 1720. As for `CC1(C)CC(=O)C/C(=N\NC(=O)c2cccs2)C1`, the TR-FRET ratio is 1760. In the case of `O=C(c1ccccc1Cl)N(Cc1ccccc1F)N1C(=O)CCCC1=O` it was 1650. The figure for `CC1Cc2ccccc2N1C(=O)c1cc2sccc2n1Cc1ccccc1` (stereo not drawn) is 1970 (active). In the case of `COc1cc2c(cc1OC)C(C(C)C)=NC(C)(C)C2` it was 1430; in that of `CCN(CC)S(=O)(=O)c1cccc(-c2n[nH]c(=S)n2/N=C/c2ccc(C(=O)OC)cc2)c1`, 1510; in that of `COc1ccccc1C1/C(=C(/O)c2ccc(C)cc2)C(=O)C(=O)N1Cc1ccco1` (stereo not drawn), 1510. As for `O=C(/C=C/c1ccc(Cl)cc1Cl)NCc1ccco1`, the TR-FRET ratio was 1530.

For `N#Cc1ccc(-c2ccc(Cl)cc2)nc1Oc1ccc(F)cc1`, the TR-FRET ratio was 5180 (active). In the case of `O=C(/C=C/c1ccccc1[N+](=O)[O-])OC1CCCCC1=O` (stereo not drawn) it was 1570. The figure for `CCCCN(C(=O)c1ccc(OC(F)(F)F)cc1)c1c(N)n(CCC)c(=O)[nH]c1=O` is 1420; for `COC(=O)c1cc2n(n1)CCCNC2=O` it is 1460. The figure for `COc1ccc(CN2CCCC(CNC(=O)c3ccc(F)cc3)C2)cc1OC` (stereo not drawn) is 1400; for `COc1ccc(C2/C(=C(/O)c3ccccc3)C(=O)C(=O)N2c2ncccn2)cc1OC` (stereo not drawn) it is 1610. On to `CC(C)OCCCNC(=O)c1ccc(C2SCC(=O)N2Cc2ccco2)cc1` (stereo not drawn), for which the TR-FRET ratio was 1510. `CN(CC(=O)N1CCN(c2ccccc2)CC1)S(=O)(=O)c1cccs1`: the TR-FRET ratio is 1460. The figure for `Cc1cc2ccccc2n1CCNC(=O)COc1ccc2ccccc2c1` is 3050 (active); for `CCOc1ccc(CCNC(=O)CSc2cc(=O)n(C)c3ccc(Cl)cc23)cc1OCC` it is 1900. In the case of `CC(NC(=O)COC(=O)c1cc(=O)[nH]c2ccccc12)c1ccccc1` (stereo not drawn) it was 1810.

In the case of `CN(C)C(=O)c1ccc2c(c1)C1C3CCC(C3)C1C(c1ccccc1)N2` (stereo not drawn), the TR-FRET ratio is 1630. In the case of `Nc1nnc(SCC(=O)Nc2ccc3nc(SCC(=O)Nc4ccccc4)sc3c2)s1` it was 1750; in that of `O=C(Oc1ccccc1)Oc1ccc2c(c1)oc(=O)c1ccccc12`, 2370 (active).

With `COc1ccc(CSc2nc(N3CCOCC3)c3c(c2C#N)CC(C)(C)OC3)cc1`, the TR-FRET ratio is 1500. The figure for `Cc1n[nH]c(=S)n1/N=C/c1ccc(Br)o1` is 1670. In the case of `O=C(Nc1c2c(nc3ccccc13)CCCC2)c1ccccc1Br` it was 1590; in that of `COc1cc(C=O)c(Br)cc1OCC(=O)NCc1ccccc1`, 1530. Turning to `Cc1c(Cc2ccccc2)c(=O)oc2cc(OCC(N)=O)ccc12`, the TR-FRET ratio is 1400.

Turning to `CCN(CCCNC(=O)CSc1cc(=O)n(C)c2cc(Cl)ccc12)Cc1ccccc1`, the TR-FRET ratio was 2600 (active).
